Assay [1] can be described thus: inhibitors of TNFa-induced NFkB p65 translocation, primary screen, imaging, HUVEC, MLSMR starter and 10KST1 sets (AID 438;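 active means inhibition above 20% together with a positive visual image hit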;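 further: compound added about 3h40 before a 20 min TNFalpha stimulation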;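 on inhibition: signal is the nuclear over cytoplasmic p65 intensity ratio per well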). Conditions: HUVEC TNFa-induced p65 nuclear translocation; cell count: measured here: nuclei count (cytotoxicity indicator), at 2.08 µM; inhibition: at 2 µM, stronger effect = higher value, 0% TNFa-plus-vehicle, 100% no-TNFa wells.
The nature of assay [2]: reduction of polyQ htt aggregates in cells – imaging, exon1htt(103Q)mCFP cells, high-content imaging, primary screen (AID 483;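 active means visual image review flags a hit and inhibition of aggregation exceeds 20%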;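 further: compound exposure lasted 3 days before fixation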;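 on nuclei count: percent of the per-plate median nuclei count of sample wells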). The settings on record: exon1htt(103Q)mCFP cell line, aggregate imaging, at 2 µM; inhibition of aggregation: stronger effect = higher value; nuclei count: measured here: cell count, toxicity.
A short description of assay [3]: endothelial E-selectin expression blockers – imaging, HUVEC, immunofluorescence, MLSMR starter and 10KST1 sets, primary screen (AID 487;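 active means visually confirmed hit in the image check and inhibition above 20%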;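 on inhibition: signal is fraction of cell area covered by stained E-selectin grains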;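 on nuclei count: 100% = median nuclei count of all wells on the same plate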). The settings on record: HUVEC TNFalpha-induced E-selectin immunofluorescence imaging, at 2 µM; inhibition: stronger effect = higher value; nuclei count: measured here: cell number, toxicity.
The target in assay [4] is Voltage-gated potassium channel subunit beta-2 (Rattus norvegicus) (UniProt P62483). Nature of the assay: inhibitors of rat Kvbeta2 reductase activity – biochemical, NADPH fluorescence, primary screen (AID 622;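 active means fluorescence slope higher than the sample average by over 3 SD, cut at about -0.22 in these data, passing the limit was not always enough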;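 further: slope of raw intensity against log time taken from 70 to 1610 s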). The settings on record: recombinant KvBeta, 4-cyanobenzaldehyde reduction, at 10 µM, stronger effect = higher value.
Assay [5] shares this target. Nature of the assay: enhancers of rat Kvbeta2 NADPH turnover – biochemical, NADPH fluorescence, primary screen (AID 623;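 active means NADPH fluorescence slope more negative than the mean of all samples by about 3 SD, 99.7% confidence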;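 further: fluorescence intensity change per second fitted from 20 to 320 s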). The settings on record: Recombinant KvBeta, NADPH fluorescence decrease slope, 10 min; at 10 µM; stronger effect = lower value.
The target of assay [6] is Alpha-2C adrenergic receptor (Homo sapiens) (UniProt P18825). Briefly: compounds altering alpha2C-coupled GIRK flux – cell-based, HEK293 alpha2C/GIRK1/2, thallium flux, primary screen (AID 624;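 active means fluorescence slope after compound addition differing from the mean of all screened samples at 99.7% confidence, in either direction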;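 further: slope of fluorescence ratio to pre-addition baseline per second over 15 to 24 s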). Conditions: thallium flux BTC fluorescence, at 10 µM, actives lie on both sides.
The nature of assay [7]: blockers of RIG-like receptor reporter activation – cell-based, Sendai virus stimulus, luciferase, 10K MLSCN set, TLR/RLR signaling modifier project, primary screen (AID 602276).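 Further: firefly luciferase from ISG56 promoter only with Renilla not read in this screen; 0% = Sendai virus plus DMSO and 100% = medium plus DMSO without virus.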 Conditions: HEK293 RL24 IRF3 luciferase reporter, at 10 µM, stronger effect = higher value. Background: Reporter assays use an easily measured gene product as a stand-in for the process of interest.
The nature of assay [8]: TLR3 IRF3 reporter activation blockers – cell-based, poly I:C stimulus, luciferase, 10K MLSCN set, primary screen (AID 602277;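 active means inhibition of the reporter signal at or above 50%; inactive means inhibition below 50%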). The settings on record: HEK293-TLR3 RL24 IRF3 luciferase reporter, at 10 µM, stronger effect = higher value.

Calls of active or inactive are those of the source.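 How the source made its calls, unless noted: active means inhibition at or above 50% at 10 µM; inactive means inhibition below 50%.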

Voltage-gated potassium channel subunit beta-2 (Rattus norvegicus), sequence (P62483 whole entry, looked up): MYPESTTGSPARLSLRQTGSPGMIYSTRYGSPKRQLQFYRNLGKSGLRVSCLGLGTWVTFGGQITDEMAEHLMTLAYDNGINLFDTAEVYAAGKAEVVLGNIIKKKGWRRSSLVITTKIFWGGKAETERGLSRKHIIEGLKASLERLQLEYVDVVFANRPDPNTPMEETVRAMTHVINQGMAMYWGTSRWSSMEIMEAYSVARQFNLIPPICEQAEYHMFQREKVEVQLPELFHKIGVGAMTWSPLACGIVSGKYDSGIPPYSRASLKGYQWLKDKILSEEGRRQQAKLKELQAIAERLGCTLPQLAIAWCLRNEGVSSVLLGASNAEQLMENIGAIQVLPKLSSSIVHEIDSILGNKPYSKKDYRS
Alpha-2C adrenergic receptor (Homo sapiens), sequence (P18825 whole entry, looked up): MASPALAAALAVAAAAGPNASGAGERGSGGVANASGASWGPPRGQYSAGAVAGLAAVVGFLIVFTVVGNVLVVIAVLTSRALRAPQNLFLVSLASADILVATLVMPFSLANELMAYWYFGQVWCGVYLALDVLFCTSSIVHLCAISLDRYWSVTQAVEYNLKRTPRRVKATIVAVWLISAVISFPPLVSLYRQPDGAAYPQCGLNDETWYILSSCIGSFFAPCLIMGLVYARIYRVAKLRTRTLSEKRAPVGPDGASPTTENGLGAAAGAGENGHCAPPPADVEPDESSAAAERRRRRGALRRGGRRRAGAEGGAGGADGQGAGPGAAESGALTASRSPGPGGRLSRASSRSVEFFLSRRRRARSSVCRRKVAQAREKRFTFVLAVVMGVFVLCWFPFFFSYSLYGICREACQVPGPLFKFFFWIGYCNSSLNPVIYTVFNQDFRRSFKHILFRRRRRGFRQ

As usually defined, the inhibition is the relative decrease from the control value, in per cent. Turning to `COc1ccc(CN(C(=O)c2oc3ccccc3c2C)C2CCS(=O)(=O)C2)cc1` (stereo not given), the cell count in assay [1] stood at 592. Besides, the inhibition in assay [1] is 1.7% (inactive); in assay [3], -5.9% (inactive); in assay [7], -2.17% (inactive); in assay [8] it was 8.82% (inactive). Also, in assay [2], the inhibition of aggregation was 7.1% (inactive). For the same compound, the values for the nuclei count in assay [2] and in assay [3] were 87.3% and 102%, respectively. The fluorescence slope in assay [4] was -0.444 (inactive). The NADPH fluorescence slope in assay [5] is 2.9e-05 (inactive). In addition, the slope in assay [6] is 0.00692 (inactive).
Turning to `Cc1ccc(-n2cnnn2)c2cccnc12`, the cell count in assay [1] is 658. Further, the inhibition is -9.3% (inactive) in assay [1], -17% (inactive) in assay [3], 5.45% (inactive) in assay [7] and 27.7% (inactive) in assay [8]. For the same compound, the inhibition of aggregation in assay [2] is -7% (inactive). Besides, the nuclei count was found to be 104% in assay [2] and 102% in assay [3]. Besides, the fluorescence slope in assay [4] is -0.402 (inactive). Besides, the NADPH fluorescence slope in assay [5] is -1.4e-05 (inactive). Further, the slope in assay [6] was 0.00333 (inactive).
With `CC1=C(C(=O)Nc2ccccc2C)C2(CCCC2)C(C(N)=O)C(=O)N1` (stereo not given), the cell count in assay [1] was determined as 683. Also, the inhibition in assay [1] is 0% (inactive); in assay [3] it was -126% (inactive); in assay [7], 13.6% (inactive); in assay [8], 17.8% (inactive). Also, the inhibition of aggregation in assay [2] is -25.1% (inactive). The results for the nuclei count in assay [2] and in assay [3] were 99% and 106%, respectively. Further, in assay [4], the fluorescence slope was -0.483 (inactive). In addition, the NADPH fluorescence slope in assay [5] is -4.6e-05 (inactive). Moreover, in assay [6], the slope was 0.0058 (inactive).
`CCOC(=O)c1cnn(-c2cc(C)c3cc(C)cc(C)c3n2)c1N`: the cell count in assay [1] came out at 494. Also, the inhibition in assay [1] was 9% (inactive); in assay [7], -17.1% (inactive); in assay [8], -21.2% (inactive). The inhibition of aggregation in assay [2] is -9.8% (inactive). The nuclei count in assay [2] was 110%; in assay [3], 152%. The fluorescence slope in assay [4] was -0.545 (inactive). The NADPH fluorescence slope in assay [5] is 2e-05 (inactive). For the same compound, in assay [6], the slope is 0.00906 (inactive).
With `COc1ccc(N2CCN(C(=O)c3c(-c4ccccc4)noc3C)CC2)cc1`, in assay [1], the cell count is 650. Also, the inhibition was 1.1% (inactive) in assay [1], -7.4% (inactive) in assay [3], -19.4% (inactive) in assay [7] and -16.5% (inactive) in assay [8]. For the same compound, in assay [2], the inhibition of aggregation is -16% (inactive). Moreover, the figures for the nuclei count in assay [2] and in assay [3] were 90.4% and 96%, respectively. Also, the fluorescence slope in assay [4] was -0.578 (inactive). Also, the NADPH fluorescence slope in assay [5] was -3.3e-05 (inactive). The slope in assay [6] is 0.00611 (inactive).
In the case of `Cn1c(=O)c2nc(Cl)n(Cc3ccc(Cl)cc3Cl)c2n(C)c1=O`, the cell count in assay [1] stood at 719. In addition, the inhibition was -22.4% (inactive) in assay [1], -7.8% (inactive) in assay [3], 21.4% (inactive) in assay [7] and 23.2% (inactive) in assay [8]. Further, the inhibition of aggregation in assay [2] is 11.5% (inactive). Also, the nuclei count in assay [2] turned out to be 89.6%; in assay [3], 110%. Besides, in assay [4], the fluorescence slope is -0.514 (inactive). The NADPH fluorescence slope in assay [5] was -4.5e-05 (inactive). For the same compound, the slope in assay [6] is 0.00452 (inactive).
On to `COc1ccc(S(=O)(=O)Nc2ccc3c(c2)OCO3)cc1Cl`, for which the cell count in assay [1] was 625. For the same compound, the inhibition is 7% (inactive) in assay [1], -9.8% (inactive) in assay [3], 10.6% (inactive) in assay [7] and 12.9% (inactive) in assay [8]. In assay [2], the inhibition of aggregation is -18.4% (inactive). Also, the nuclei count in assay [2] and in assay [3] was 101% in each case. The fluorescence slope in assay [4] is -0.392 (inactive). Further, the NADPH fluorescence slope in assay [5] was -6.9e-05 (inactive). In addition, the slope in assay [6] was 0.00299 (inactive).
`CN1CCN(CC#CCC(O)(c2ccccc2)C2CCCC2)CC1` (stereo not given): the cell count in assay [1] was 415. For the same compound, the inhibition in assay [1] was 2.2% (inactive); in assay [3] it was -21.3% (inactive); in assay [7], 7.06% (inactive); in assay [8] it was 4.71% (inactive). Moreover, the inhibition of aggregation in assay [2] was -1.8% (inactive). Besides, the nuclei count in assay [2] turned out to be 99.7%; in assay [3] it was 118%. For the same compound, the fluorescence slope in assay [4] was -0.428 (inactive). In assay [5], the NADPH fluorescence slope is -4.8e-05 (inactive). The slope in assay [6] was 0.00551 (inactive).
As to `Cc1cccc2c(=O)oc(-c3ccc4c(c3)C(=O)N(CC3CCCO3)C4=O)nc12` (stereo not given), the cell count in assay [1] was 349. Further, the inhibition in assay [1] is 1.9% (inactive); in assay [3], -6.3% (inactive); in assay [7] it was 16.1% (inactive); in assay [8] it was 14.4% (inactive). In assay [2], the inhibition of aggregation is -22.2% (inactive). The nuclei count turned out to be 107% in assay [2] and 58.4% in assay [3]. In addition, the fluorescence slope in assay [4] was -0.521 (inactive). Moreover, the NADPH fluorescence slope in assay [5] is 2.4e-05 (inactive). The slope in assay [6] was 0.0053 (inactive).
Regarding `CCCCC(=O)NCCc1cc2ccc(OC)cc2[nH]c1=O`, the cell count in assay [1] turned out to be 341. For the same compound, the inhibition in assay [1] was -17% (inactive); in assay [3], -5.9% (inactive); in assay [7], -3.47% (inactive); in assay [8] it was 98.8% (active). The inhibition of aggregation in assay [2] is 25.1% (inactive). For the same compound, the nuclei count in assay [2] turned out to be 84.4%; in assay [3], 91.4%. Further, the fluorescence slope in assay [4] was -0.464 (inactive). For the same compound, the NADPH fluorescence slope in assay [5] is -0.000398 (inactive). Besides, in assay [6], the slope was 0.00611 (inactive).
For `CCOC(=O)N1CCN(C(=O)c2ccc3c(SCC(=O)O)c4c(nc3c2)CCCC4)CC1`, the cell count in assay [1] was determined as 819. The inhibition in assay [1] is -5.2% (inactive); in assay [3], -74.3% (inactive); in assay [7] it was 9.84% (inactive); in assay [8], 21.6% (inactive). In addition, the inhibition of aggregation in assay [2] was 14.8% (inactive). Besides, the nuclei count amounted to 100% in assay [2] and 137% in assay [3]. Besides, the fluorescence slope in assay [4] is -0.542 (inactive). Also, the NADPH fluorescence slope in assay [5] is 7.3e-06 (inactive). Besides, in assay [6], the slope is 0.00656 (inactive).

Values taken from PubChem BioAssay.
